Data: the supplement of paper PMC13380429

System: Vero E6 infected with SARS-CoV-2
Assay: inhibition of SARS-CoV-2 cytopathic effect; higher = more antiviral protection, active = above 15
Conditions: 48 h

Measured: inhibition of SARS-CoV-2 cytopathic effect

CC[C@H](C)[C@H](N)C1=N[C@H](C(=O)N[C@@H](CC(C)C)C(=O)N[C@H](CCC(=O)O)C(=O)N[C@H](C(=O)N[C@H]2CCCCNC(=O)[C@H](CC(N)=O)NC(=O)[C@@H](CC(=O)O)NC(=O)[C@H](Cc3cnc[nH]3)NC(=O)[C@@H](Cc3ccccc3)NC(=O)[C@H]([C@@H](C)CC)NC(=O)[C@@H](CCCN)NC2=O)[C@@H](C)CC)CS1 [bacitracin]
inactive: 1 nM -0.71% | 8.33 nM 2.89% | 100 nM -2.3% | 833.33 nM -1.54% | 10000 nM -0.85%

Clc1cccc(SC2CCNCC2)n1 [anpirtoline]
inactive: 1 nM -4.7% | 8.33 nM -4.88% | 100 nM 1.08% | 833.33 nM 0.38% | 10000 nM -4.79%

CC(C)[C@@H](C)/C=C/[C@@H](C)[C@H]1CC[C@H]2C3=CC=C4C[C@@H](O)CC[C@]4(C)[C@H]3CC[C@]12C [ergosterol]
inactive: 1 nM -3.22% | 8.33 nM 1.48% | 100 nM 0.86% | 833.33 nM 2.74% | 10000 nM 2.85%

COc1ccc(-c2nc(N3CCOCC3)c3sc(CN(C)c4ncc(C(=O)NO)cn4)cc3n2)cn1
inactive: 1 nM -0.39% | 8.33 nM -5.36% | 100 nM -18.1% | 833.33 nM -20.7% | 10000 nM -21.4%

CC(=O)Oc1ccccc1C(=O)Nc1ncc([N+](=O)[O-])s1 [nitazoxanide]
inactive: 1 nM 4.76% | 8.33 nM -3.73% | 100 nM -1.27% | 833.33 nM -0.63% | 10000 nM 8.82%

NS(=O)(=O)c1cc(C(=O)O)cc(N2CCCC2)c1Oc1ccccc1 [piretanide]
inactive: 1 nM 3.5% | 8.33 nM 5.18% | 100 nM 2.39% | 833.33 nM -2.57% | 10000 nM 1%

N#CN1CCCC1 [pyrrolidine-1-carbonitrile]
inactive: 1 nM 3.76% | 8.33 nM 2.93% | 100 nM -2% | 833.33 nM 1.38% | 10000 nM 2.45%

CCN1/C(=C/C(C)=O)Sc2ccc(OC)cc21
inactive: 1 nM 1.8% | 8.33 nM 1.75% | 100 nM -2.1% | 833.33 nM 0.11% | 10000 nM 0.79%

C[C@@H]1NC(=O)[C@@H]2CCCN2C(=O)[C@H](CC(N)=O)NC(=O)[C@@H]2CSSC[C@H](N)C(=O)N[C@H]3CSSC[C@H](NC1=O)C(=O)N[C@@H]([C@@H](C)O)C(=O)NCC(=O)N[C@H](C(=O)N[C@@H](Cc1ccc(O)cc1)C(=O)O)CSSC[C@H](NC(=O)[C@H](Cc1ccc(O)cc1)NC(=O)[C@H](CCC(=O)O)NC3=O)C(=O)N2 [linaclotide]
inactive: 1 nM -2.9% | 8.33 nM 0.88% | 100 nM 1.75% | 833.33 nM 1% | 10000 nM 3.24%

c1cc(CN2CCCNCCNCCCNCC2)ccc1CN1CCCNCCNCCCNCC1 [plerixafor]
inactive: 1 nM -2.23% | 8.33 nM -1.5% | 100 nM 0.88% | 833.33 nM 0.29% | 10000 nM 1.12%

CC(C)OC(=O)OCOP(=O)(CO[C@H](C)Cn1cnc2c(N)ncnc21)OCOC(=O)OC(C)C [tenofovir-disoproxil]
inactive: 1 nM 0.65% | 8.33 nM -1.58% | 100 nM 3.17% | 833.33 nM -4% | 10000 nM -9.11%

CN(C)c1ccc(/C=C2\CCCN=C2c2cccnc2)cc1 [DMAB-anabaseine]
inactive: 1 nM -2.66% | 8.33 nM -1.76% | 100 nM 0.68% | 833.33 nM 4.31% | 10000 nM -5.07%

O=C(OC[C@H]1O[C@@H](OC(=O)c2cc(O)c(O)c(OC(=O)c3cc(O)c(O)c(O)c3)c2)[C@H](OC(=O)c2cc(O)c(O)c(OC(=O)c3cc(O)c(O)c(O)c3)c2)[C@@H](OC(=O)c2cc(O)c(O)c(OC(=O)c3cc(O)c(O)c(O)c3)c2)[C@@H]1OC(=O)c1cc(O)c(O)c(OC(=O)c2cc(O)c(O)c(O)c2)c1)c1cc(O)c(O)c(OC(=O)c2cc(O)c(O)c(O)c2)c1 [tannic-acid]
inactive: 1 nM -0.39% | 8.33 nM 0.91% | 100 nM -0.77% | 833.33 nM -3.86% | 10000 nM -6.77%

CCCc1cc(=O)[nH]c(=S)[nH]1 [propylthiouracil]
inactive: 1 nM 3.65% | 8.33 nM -8.68% | 100 nM 2.66% | 833.33 nM 2.01% | 10000 nM -1.99%
